The test addresses Polyadenylate-binding protein 1 (Homo sapiens) (UniProt P11940). Put plainly: blockers of PABP interaction with poly(A) – biochemical, fluorescence polarization, uHTS, primary screen (AID 2014).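 Further: calls also rest on retests at 20 µM and on dose response follow-up.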 To be noted: PABP-poly(A) RNA binding, stronger effect = higher value. For orientation: Polarisation of emitted light reports the rotation of a fluorescent probe.

For orientation: inhibition means the drop in the measured response relative to a control, in per cent.

Screen size: about 290,000 compounds; about 3,000 (1%) were called active. How the calls were made is not given here. Many of the other results were omitted from the sample, so actives are more common in it than they were.

Polyadenylate-binding protein 1 (Homo sapiens), sequence (P11940 whole entry, looked up): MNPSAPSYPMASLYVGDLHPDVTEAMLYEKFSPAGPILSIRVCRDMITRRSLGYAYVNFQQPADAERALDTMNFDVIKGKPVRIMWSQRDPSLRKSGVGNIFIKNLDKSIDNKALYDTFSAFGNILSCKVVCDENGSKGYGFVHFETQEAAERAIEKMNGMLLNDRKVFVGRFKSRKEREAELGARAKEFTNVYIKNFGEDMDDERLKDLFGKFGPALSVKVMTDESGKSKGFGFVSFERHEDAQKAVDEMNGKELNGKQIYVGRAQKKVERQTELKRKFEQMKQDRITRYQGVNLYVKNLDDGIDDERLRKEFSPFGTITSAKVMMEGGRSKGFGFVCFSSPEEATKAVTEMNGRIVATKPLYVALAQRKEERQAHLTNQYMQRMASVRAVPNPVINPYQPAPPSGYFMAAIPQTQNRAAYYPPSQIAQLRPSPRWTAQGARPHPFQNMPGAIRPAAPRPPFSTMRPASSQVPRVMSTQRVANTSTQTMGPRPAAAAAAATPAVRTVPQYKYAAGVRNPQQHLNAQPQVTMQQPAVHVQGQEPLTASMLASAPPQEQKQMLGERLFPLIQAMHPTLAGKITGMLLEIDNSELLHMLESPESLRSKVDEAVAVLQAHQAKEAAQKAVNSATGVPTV

For the molecule `Cc1ccsc1-c1cc(C(=O)O)c2c(ccc3ccccc32)n1`, the inhibition (at 35 µM) was 20.2% (inactive).

Take `O=C(NCCCc1ccccc1)C(=O)NCC1OCCN1S(=O)(=O)c1ccccc1` (configuration not stated): for the setting “at 35 µM”, the inhibition was 10.1% (inactive).

Turning to `CC1(C)Oc2ccc3ccc(=O)oc3c2/C(=C/NCCO)C1=O`, the inhibition (at 35 µM) is 51.8% (active).

As to `COCCCNC(=O)Cc1ccc(-n2c(C)nc3cccnc32)cc1`, the inhibition (at 35 µM) was 36% (inactive) and the inhibition (confirmation repeats, at 20 µM) was found to be 12%.

For `COC(=O)c1cc(NS(=O)(=O)c2ccc3c(c2)c(=O)n(C)c(=O)n3C)cc(C(=O)OC)c1`, for the setting “at 35 µM”, the inhibition is 3.8% (inactive).

Regarding `O=C(c1cc(=O)c2ccccc2o1)N1CCN(c2ccccc2)CC1`, where the note is “at 35 µM”, the inhibition was 4.7% (inactive).

For the molecule `O=C(c1ccc(CS(=O)(=O)c2ccccc2)o1)N1CCN(c2ccccc2)CC1`, the inhibition (at 35 µM) is 28.3% (active) and the inhibition (confirmation repeats, at 20 µM) turned out to be 62.1%.

Turning to `CNc1nc(-c2ccccc2)cc(-c2ccccc2)n1`, the inhibition (at 35 µM) is 4.7% (inactive).

For the molecule `CSc1nnc(SCc2nc3sc(C(=O)O)c(C)c3c(=O)[nH]2)s1`, the inhibition (at 35 µM) is 52.9% (active).

For `Cc1ccc2nc3c(cc(C(=O)NCCc4ccccc4)c(=N)n3CC3CCCO3)c(=O)n2c1` (configuration not stated), the inhibition (at 35 µM) is 83.3% (active).

Take `CCN1CCN(CCNC(=O)c2ccc3c(c2)NC(=O)/C(=C\c2ccc(OC)c(OC)c2)S3)CC1`: under “at 35 µM”, the inhibition is 6.5% (inactive).

Turning to `CN=C1S/C(=C\c2ccc(Sc3ccc(Cl)cc3)o2)C(=O)N1C`, the inhibition (at 35 µM) was -5.7% (inactive).

In the case of `COC(=O)[C@H](Cc1ccccc1)NC(=O)Nc1ccc(OC)cc1`, the inhibition (at 35 µM) is -6.6% (inactive).

For `Cc1cc(=O)n2[nH]c(-c3sccc3-n3c(C)ccc3C)cc2n1`, the inhibition is 31.1% (active) (at 35 µM) and 94.5% (confirmation repeats, at 20 µM).

For `CC(C)[C@@H](C(=O)O)N(Cc1cccc(CN([C@H](C(=O)O)C(C)C)S(C)(=O)=O)c1)S(C)(=O)=O`, the inhibition (at 35 µM) is 4.8% (inactive).

Turning to `COc1ccc(NC(=O)c2cccc3c2C(=O)N(CC2CCCO2)C3)cc1OC` (configuration not stated), the inhibition (at 35 µM) was -2% (inactive).

With `COc1ccc(N=C(C)c2sc3ccccc3c2O)cc1`, for the setting “at 35 µM”, the inhibition is -3.8% (inactive).

For the molecule `O=C(Cc1cccs1)Nc1ccc([N+](=O)[O-])cc1`, for the setting “at 35 µM”, the inhibition is 2.1% (inactive).

Consider `Cc1ccc(SCCSc2ncccn2)cc1`, for which the inhibition (at 35 µM) is 8.3% (inactive).

In the case of `COC(=O)c1ccc(N2CCOCC2)c(NC(=O)c2ccc3c(c2)OCCO3)c1`, where the note is “at 35 µM”, the inhibition is 4.7% (inactive).

Take `Cc1ccc2c(cnn2C(=O)CCC(=O)NC2CCCC2)c1`: the inhibition (at 35 µM) was -2.1% (inactive).

`CCOC(=O)C1(Cc2ccccc2C)CCCN(C(=O)CCc2c(C)noc2C)C1` (configuration not stated): the inhibition (at 35 µM) is 2.2% (inactive).

Take `COc1ccc(NC(=O)NN2CCN(C)CC2)c(OC)c1`: the inhibition (at 35 µM) is -2.5% (inactive).

For `C=CCNC(=O)CSc1nc2scc(-c3ccco3)c2c(=O)n1CC=C`, the inhibition (at 35 µM) was 15.2% (inactive).

Consider `CCc1ccc(Nc2ncc3c(n2)CC(c2ccco2)CC3=O)cc1` (configuration not stated), for which, where the note is “at 35 µM”, the inhibition was 6.2% (inactive).

Turning to `O=C(CCc1c[nH]c2ccccc12)NCCOc1ccccc1`, under “at 35 µM”, the inhibition was 3.3% (inactive).

For the molecule `O=C(Nc1cccnc1Cl)c1cc(-c2ccccc2O)on1`, the inhibition (at 35 µM) is -6.2% (inactive).

As for `CN=C1S/C(=C\c2c(OC)cc(OC)cc2OC)C(=O)N1C`, the inhibition (at 35 µM) was 8.5% (inactive).

In the case of `CCOC(=O)CNC(=O)CSc1ncccc1-c1nc2ccccc2[nH]1`, the inhibition (at 35 µM) was 0.2% (inactive).

As to `COc1ccc(NS(=O)(=O)c2cc(NC(=O)C3CCCCC3)ccc2N2CCOCC2)cc1`, the inhibition was 67.6% (active) (at 35 µM) and 92.5% (confirmation repeats, at 20 µM).

For the molecule `N#Cc1cccc(CN2CCC(=O)N([C@H](CO)c3ccccc3)CC2)c1`, the inhibition (at 35 µM) is 5.7% (inactive).

For the molecule `O=C(NCCCc1ccccc1)C1CCC(=O)N(CCc2ccc(Cl)cc2)C1` (configuration not stated), the inhibition (at 35 µM) is 2.3% (inactive).

For `Cc1cccc(C)c1NC(=O)CSc1nc2c([nH]1)c(=O)n(C)c(=O)n2C`, the inhibition (at 35 µM) was 1% (inactive).

For `COC(=O)CCCC1=CC2=CC(=O)C(C)(OC(=O)c3cccs3)C(=O)C2=CN1CC1CC1` (configuration not stated), under “at 35 µM”, the inhibition was 32.8% (inactive).

As for `NC(=O)c1c(Nc2nc3c(F)cccc3s2)sc2c1CCCC2`, the inhibition is, setting by setting: (at 35 µM) -15.3% (active); (confirmation repeats, at 20 µM) 73.7%.

`CCNc1c(NS(=O)(=O)c2ccc(C3CCCCC3)cc2)c(=O)oc2ccccc12`: the inhibition (at 35 µM) is 2.8% (inactive).

Regarding `COc1ccc(Cl)cc1NC(=O)CCS(=O)(=O)c1ccc(Br)cc1`, the inhibition (at 35 µM) is 54.8% (active).

Take `CCC1S/C(=N/N=C/c2ccco2)NC1=O` (configuration not stated): the inhibition (at 35 µM) is -11% (inactive).

With `CCOC(=O)N1CCN(C(=O)COc2ccc(Br)cc2)CC1`, where the note is “at 35 µM”, the inhibition is -4.7% (inactive).

Consider `CCc1cccc(C)c1NC(=O)CSc1nnc(-c2ccco2)n1N`, for which the inhibition (at 35 µM) is -0.1% (inactive).

With `CC(C)[C@H](NC(=O)N1CC(=O)Nc2ccccc21)C(=O)N[C@@H](Cc1c[nH]c2ccccc12)C(=O)O`, the inhibition (at 35 µM) is -3.1% (inactive).

With `Cc1ccc(-n2ncc3c2CC(C)(C)CC3NC(=O)CCc2cnn(C)c2)cc1` (configuration not stated), the inhibition is 54.6% (inactive) (at 35 µM) and 27.1% (confirmation repeats, at 20 µM).

`Cn1cccc1/C=C1\SC(=O)N(CC(=O)Nc2ccc(F)cc2)C1=O`: the inhibition (at 35 µM) is 2.5% (inactive).

For `C=CCn1c(=S)[nH]c2scc(-c3ccco3)c2c1=O`, the inhibition (at 35 µM) is 69.3% (active).

With `CN(C(=O)COC(=O)c1nc(Cl)ccc1Cl)C1CCS(=O)(=O)C1` (configuration not stated), the inhibition (at 35 µM) was 1.3% (inactive).

For `COc1cccc(S(=O)(=O)NCc2ccc(C(=O)NCc3ccccn3)cc2)c1`, the inhibition (at 35 µM) is 1.8% (inactive).

The values are drawn from PubChem BioAssay AID2014 (Sanford-Burnham Center for Chemical Genomics, 2009).
